In PubChem BioAssay (EPA / NIEHS):
Records with an inconclusive call do not appear. Active and inactive are the calls of the source. The calls were made as follows, unless noted: active = hit-call score of the fitted dose curve at least 0.9, where 1 is the maximum; inconclusive = response in the unintended direction; inactive = score below 0.9.

What was measured:
[1] = read-out: Intercellular Adhesion Molecule 1 (ICAM1), ICAM1 (gene 3383); assay: BSK_3C_ICAM1: BioMAP Diversity Plus: 3C Assay for Intercellular Adhesion Molecule 1 (ICAM1) Biomarker Activity (AID 2283003; active = hit-call score of the fitted dose curve at least 0.9, where 1 is the maximum; inactive = score below 0.9); conditions: primary human endothelial cells (HUVEC); actives raise or lower the signal
Method in brief: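 ELISA readout of ICAM1 in human umbilical vein endothelial cells in the 3C system, taken 24 h post-dose. Gain or loss of signal versus DMSO was fitted in both directions, with SRB total-protein staining run in parallel.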

[2] = BSK_3C_Proliferation: Cell Proliferation Assessment in the BioMAP Diversity Plus: 3C Assay (AID 2283006; active = hit-call score of the fitted dose curve at least 0.9, where 1 is the maximum; inactive = score below 0.9;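 as to AC50: potency may reflect either rise or fall in cell number versus DMSO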); conditions: primary human endothelial cells (HUVEC)
Method in brief: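 Proliferation as total protein: sulforhodamine B (0.1%) stain of TCA-fixed subconfluent human umbilical vein endothelial cells, absorbance 560 nm, 48 h after dosing. Activity fitted in both directions against DMSO baseline.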

[3] = biological target: Peroxisome proliferator-activated receptor gamma (Homo sapiens) (UniProt P37231); assay: ATG_PPARg_TRANS: Attagene TRANS-FACTORIAL HepG2 Assay for human Peroxisome Proliferator-activated Receptor-gamma (PPARg) (AID 2283007)
Peroxisome proliferator-activated receptor gamma (Homo sapiens), sequence (P37231 whole entry, looked up, the tested form may be a part): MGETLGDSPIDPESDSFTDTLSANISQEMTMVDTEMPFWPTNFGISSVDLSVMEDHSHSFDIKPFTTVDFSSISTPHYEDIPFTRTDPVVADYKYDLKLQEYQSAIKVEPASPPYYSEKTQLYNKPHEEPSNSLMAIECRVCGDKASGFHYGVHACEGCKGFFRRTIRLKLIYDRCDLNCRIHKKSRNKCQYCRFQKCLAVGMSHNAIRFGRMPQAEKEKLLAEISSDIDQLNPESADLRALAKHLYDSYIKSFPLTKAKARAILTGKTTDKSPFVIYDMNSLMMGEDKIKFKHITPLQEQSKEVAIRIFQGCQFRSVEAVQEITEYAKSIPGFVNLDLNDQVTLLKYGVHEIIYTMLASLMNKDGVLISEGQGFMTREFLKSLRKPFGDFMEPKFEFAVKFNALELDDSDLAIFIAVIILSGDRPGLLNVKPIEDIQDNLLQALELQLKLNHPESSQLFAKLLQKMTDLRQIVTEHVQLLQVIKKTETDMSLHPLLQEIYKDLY
Method in brief: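 Transient transfection of HepG2 with GAL4-UAS-driven reporter units; chemical dosing 24 h; total RNA → oligo(dT) RT → PCR with reporter primers → 6-FAM primer extension → HpaI digest 2 h 37 C → capillary electrophoresis. Positive direction vs DMSO.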

[4] = biological target: Retinoic acid receptor RXR-alpha (Homo sapiens) (UniProt P19793); assay: ATG_RXRa_TRANS: Attagene TRANS-FACTORIAL HepG2 Assay for human Retinoid X Receptor alpha (RXRa) (AID 2283012)
Retinoic acid receptor RXR-alpha (Homo sapiens), sequence (P19793 whole entry, looked up, the tested form may be a part): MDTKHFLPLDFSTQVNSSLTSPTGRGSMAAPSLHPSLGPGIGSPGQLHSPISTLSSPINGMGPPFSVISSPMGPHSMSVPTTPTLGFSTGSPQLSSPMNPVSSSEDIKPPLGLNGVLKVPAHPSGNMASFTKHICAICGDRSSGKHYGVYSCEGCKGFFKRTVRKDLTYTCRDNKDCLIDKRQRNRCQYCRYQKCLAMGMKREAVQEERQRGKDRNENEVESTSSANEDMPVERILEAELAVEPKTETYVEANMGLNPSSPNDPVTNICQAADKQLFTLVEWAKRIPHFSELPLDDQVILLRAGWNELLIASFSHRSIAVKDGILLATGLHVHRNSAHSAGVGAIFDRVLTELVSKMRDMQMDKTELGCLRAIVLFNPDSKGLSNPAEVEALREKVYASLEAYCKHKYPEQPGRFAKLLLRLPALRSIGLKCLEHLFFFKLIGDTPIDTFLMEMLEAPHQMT
Method in brief: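 TRANS format reporting activity of exogenous RXRa-Gal4 chimera in transiently transfected HepG2, 24 h exposure. Reporter transcripts quantified by RT-PCR with capillary electrophoresis, with gain of signal scored relative to DMSO.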

[5] = biological target: human Thyroid Receptor alpha (THRa1), THRA (gene 7067) (UniProt P10827); assay: ATG_THRa1_TRANS: Attagene TRANS-FACTORIAL HepG2 Assay for human Thyroid Receptor alpha (THRa1) (AID 2283014)
human Thyroid Receptor alpha (THRa1), THRA (gene 7067), sequence (P10827 whole entry, looked up, the tested form may be a part): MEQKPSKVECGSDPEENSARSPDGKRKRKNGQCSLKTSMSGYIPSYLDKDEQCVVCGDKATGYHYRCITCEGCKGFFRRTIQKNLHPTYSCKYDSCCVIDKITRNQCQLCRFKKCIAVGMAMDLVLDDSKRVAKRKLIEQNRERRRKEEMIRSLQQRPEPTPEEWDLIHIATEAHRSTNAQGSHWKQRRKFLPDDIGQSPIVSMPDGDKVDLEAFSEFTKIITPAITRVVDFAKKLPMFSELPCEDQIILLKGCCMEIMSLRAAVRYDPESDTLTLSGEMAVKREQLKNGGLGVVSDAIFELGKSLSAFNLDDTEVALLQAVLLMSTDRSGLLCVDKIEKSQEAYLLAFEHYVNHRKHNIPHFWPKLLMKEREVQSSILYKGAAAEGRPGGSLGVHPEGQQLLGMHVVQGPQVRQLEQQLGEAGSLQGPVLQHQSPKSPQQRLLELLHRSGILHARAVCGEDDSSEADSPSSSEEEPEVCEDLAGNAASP
Method in brief: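 Reporter transcript induction, read by capillary electrophoresis of 6-FAM-labelled RT-PCR products, reflects activity of a transfected THRa1-Gal4 fusion in HepG2 liver cells. Cells were dosed for 24 h; activity was fitted in the positive direction against DMSO.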

[6] = read-out: Interleukin-1 alpha (IL1a), IL1A (gene 3552); assay: BSK_BE3C_IL1a: BioMAP Diversity Plus: BE3C Assay for Interleukin-1 alpha (IL1a) Biomarker Activity (AID 2283016; active = hit-call score of the fitted dose curve at least 0.9, where 1 is the maximum; inactive = score below 0.9); conditions: primary human bronchial epithelial cells; actives raise or lower the signal
Method in brief: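 IL-1a measured by ELISA after 24 h treatment of human primary bronchial epithelial cells, with gain or loss of signal fitted versus DMSO. Parallel cultures stained with SRB gauge overt cytotoxicity.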

[7] = read-out: Monocyte Chemoattractant Protein-1 (MCP1), CCL2 (gene 6347); assay: BSK_3C_MCP1: BioMAP Diversity Plus: 3C Assay for Monocyte Chemoattractant Protein-1 (MCP1) Biomarker Activity (AID 2283017; active = hit-call score of the fitted dose curve at least 0.9, where 1 is the maximum; inactive = score below 0.9); conditions: primary human endothelial cells (HUVEC); actives raise or lower the signal
Method in brief: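 ELISA read-out of MCP-1 from human umbilical vein endothelial cell cultures harvested 24 h post-dosing. Gain or loss of signal was fitted relative to DMSO.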

[8] = read-out: Monocyte Chemoattractant Protein-1 (MCP1), CCL2 (gene 6347); assay: BSK_4H_MCP1: BioMAP Diversity Plus: 4H Assay for Monocyte Chemoattractant Protein-1 (MCP1) Biomarker Activity (AID 2283018; active = hit-call score of the fitted dose curve at least 0.9, where 1 is the maximum; inactive = score below 0.9); conditions: primary human endothelial cells (HUVEC); actives raise or lower the signal
Method in brief: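 ELISA of MCP-1 (CCL2) 24 h after chemical dosing of HUVEC in the BioMAP 4H system. Gain or loss versus DMSO fitted; parallel SRB staining (560 nm) tracked overt cytotoxicity.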

[9] = read-out: Human Leukocyte Antigen - DR isotype (HLADR), HLA-DRA (gene 3122); assay: BSK_3C_HLADR: BioMAP Diversity Plus: 3C Assay for Human Leukocyte Antigen - DR isotype (HLADR) Biomarker Activity (AID 2283019; active = hit-call score of the fitted dose curve at least 0.9, where 1 is the maximum; inactive = score below 0.9); conditions: primary human endothelial cells (HUVEC); actives raise or lower the signal
Method in brief: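 ELISA readout of surface HLA-DR on human umbilical vein endothelium, taken 24 h after chemical treatment. Gain- and loss-of-signal were both fitted relative to DMSO.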

[10] = read-out: Interleukin-8 (IL8), CXCL8 (gene 3576); assay: BSK_3C_IL8: BioMAP Diversity Plus: 3C Assay for Interleukin-8 (IL8) Biomarker Activity (AID 2283020; active = hit-call score of the fitted dose curve at least 0.9, where 1 is the maximum; inactive = score below 0.9); conditions: primary human endothelial cells (HUVEC); actives raise or lower the signal
Method in brief: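 IL-8 was measured by ELISA in HUVEC cultures 24 h after chemical dosing, with gain or loss of signal fitted relative to DMSO. Parallel SRB total-protein staining tracked overt cytotoxicity.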

[11] = biological target: human Vitamin D Receptor (VDR), VDR (gene 7421) (UniProt P11473); assay: ATG_VDR_TRANS: Attagene TRANS-FACTORIAL HepG2 Assay for human Vitamin D Receptor (VDR) (AID 2283022)
human Vitamin D Receptor (VDR), VDR (gene 7421), sequence (P11473 whole entry, looked up, the tested form may be a part): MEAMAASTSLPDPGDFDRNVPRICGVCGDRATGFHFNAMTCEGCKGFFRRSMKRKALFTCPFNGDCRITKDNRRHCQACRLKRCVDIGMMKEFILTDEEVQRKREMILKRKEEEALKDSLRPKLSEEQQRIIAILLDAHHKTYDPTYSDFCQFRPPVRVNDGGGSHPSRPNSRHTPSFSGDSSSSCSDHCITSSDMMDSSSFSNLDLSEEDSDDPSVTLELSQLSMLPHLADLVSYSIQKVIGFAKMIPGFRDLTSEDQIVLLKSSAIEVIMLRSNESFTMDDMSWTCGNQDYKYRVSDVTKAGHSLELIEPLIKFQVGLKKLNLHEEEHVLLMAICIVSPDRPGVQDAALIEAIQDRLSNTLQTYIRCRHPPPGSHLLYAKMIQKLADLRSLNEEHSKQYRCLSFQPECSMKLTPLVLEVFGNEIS
Method in brief: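 Steps: transfect HepG2 with GAL4-UAS-driven reporter constructs; dose compounds 24 h; isolate RNA, reverse-transcribe, PCR-amplify with 6-FAM-labelled primer extension and HpaI digestion; quantify fragments by capillary electrophoresis relative to DMSO.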

[12] = biological target: Nuclear receptor subfamily 1 group I member 2 (Homo sapiens) (UniProt O75469); assay: ATG_PXR_TRANS: Attagene TRANS-FACTORIAL HepG2 Assay for human Pregnane X Receptor (PXR) (AID 2283008)
Nuclear receptor subfamily 1 group I member 2 (Homo sapiens), sequence (O75469 whole entry, looked up, the tested form may be a part): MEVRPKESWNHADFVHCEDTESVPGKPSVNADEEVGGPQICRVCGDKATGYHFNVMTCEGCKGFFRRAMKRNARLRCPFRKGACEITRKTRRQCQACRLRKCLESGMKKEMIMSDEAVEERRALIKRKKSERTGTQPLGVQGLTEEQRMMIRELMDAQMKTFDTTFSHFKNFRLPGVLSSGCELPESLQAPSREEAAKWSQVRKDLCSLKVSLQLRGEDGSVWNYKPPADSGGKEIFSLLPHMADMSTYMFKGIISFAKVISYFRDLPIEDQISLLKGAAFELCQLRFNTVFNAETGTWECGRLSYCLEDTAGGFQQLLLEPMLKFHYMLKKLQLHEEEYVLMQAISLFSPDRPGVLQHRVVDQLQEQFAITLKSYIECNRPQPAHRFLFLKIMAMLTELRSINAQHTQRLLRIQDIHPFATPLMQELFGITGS
Method in brief: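 HepG2 transfected (FuGene 6) with GAL4-UAS reporter units + PXR-Gal4 chimera; dosed 24 h. Total RNA → oligo(dT) RT → PCR → 6-FAM primer extension → HpaI cut → CE. Gain-of-signal vs DMSO.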

[13] = read-out: E-selectin (Homo sapiens) (UniProt P16581); assay: BSK_3C_Eselectin: BioMAP Diversity Plus: 3C Assay for Eselectin Biomarker Activity (AID 2283015; active = hit-call score of the fitted dose curve at least 0.9, where 1 is the maximum; inactive = score below 0.9;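 also: cell surface E-selectin protein quantified by ELISA 24 h after dosing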); conditions: primary human endothelial cells (HUVEC); actives raise or lower the signal
Method in brief: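 ELISA read-out of E-selectin on endothelial monolayers after 24 h chemical treatment. Human umbilical vein primary cells served as the system, with DMSO defining baseline activity for bidirectional fitting.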

[14] = read-out: Monokine induced gamma interferon (MIG), CXCL9 (gene 4283); assay: BSK_3C_MIG: BioMAP Diversity Plus: 3C Assay for Monokine induced gamma interferon (MIG) Biomarker Activity (AID 2283021; active = hit-call score of the fitted dose curve at least 0.9, where 1 is the maximum; inactive = score below 0.9); conditions: primary human endothelial cells (HUVEC); actives raise or lower the signal
Method in brief: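 ELISA measurement of MIG in human umbilical vein endothelial cells 24 h after treatment. Cytotoxicity tracked by SRB staining in parallel cultures; gain or loss of signal fitted relative to DMSO.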

[15] = biological target: human Retinoic Acid Receptor beta (RARb), RARB (gene 5915) (UniProt P10826); assay: ATG_RARb_TRANS: Attagene TRANS-FACTORIAL HepG2 Assay for human Retinoic Acid Receptor beta (AID 2283004)
Method in brief: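 Transient transfection of HepG2 with multiple reporter units → chemical dosing, 24 h → total RNA isolation → RT with oligo(dT) → reporter-specific PCR, 6-FAM primer extension, HpaI digest → capillary electrophoresis. Positive direction vs DMSO control.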

[16] = biological target: Retinoic acid receptor alpha (Homo sapiens) (UniProt P10276); assay: ATG_RARa_TRANS: Attagene TRANS-FACTORIAL HepG2 Assay for human Retinoic Acid Receptor alpha (RARa) (AID 2283005)
Retinoic acid receptor alpha (Homo sapiens), sequence (P10276 whole entry, looked up, the tested form may be a part): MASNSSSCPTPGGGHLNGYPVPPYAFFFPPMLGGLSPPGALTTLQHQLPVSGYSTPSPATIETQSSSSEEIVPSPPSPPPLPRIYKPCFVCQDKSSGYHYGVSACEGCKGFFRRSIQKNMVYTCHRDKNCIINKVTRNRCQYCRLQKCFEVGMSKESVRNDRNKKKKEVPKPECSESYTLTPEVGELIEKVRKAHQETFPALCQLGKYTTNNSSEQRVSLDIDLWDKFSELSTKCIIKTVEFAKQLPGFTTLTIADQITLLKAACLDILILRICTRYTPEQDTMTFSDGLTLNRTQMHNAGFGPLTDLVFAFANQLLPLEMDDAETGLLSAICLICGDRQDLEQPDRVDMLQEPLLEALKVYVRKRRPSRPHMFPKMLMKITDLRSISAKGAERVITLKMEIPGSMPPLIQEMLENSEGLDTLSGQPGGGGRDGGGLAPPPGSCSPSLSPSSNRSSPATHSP
Method in brief: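 HepG2 cells transiently transfected with multiple reporter units expressing chimeric RARα-GAL4 fusion, with GAL4-UAS-driven reporters. After 24 h compound exposure, reporter mRNA induction quantified by RT-PCR and capillary electrophoresis with fluorescent labeling; gain-of-signal fitted relative to DMSO control.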

[17] = biological target: human RAR-related Orphan Receptor beta (RORb), RORB (gene 6096) (UniProt Q92753); assay: ATG_RORb_TRANS: Attagene TRANS-FACTORIAL HepG2 Assay for human RAR-related Orphan Receptor beta (RORb) (AID 2283010)
human RAR-related Orphan Receptor beta (RORb), RORB (gene 6096), sequence (Q92753 whole entry, looked up, the tested form may be a part): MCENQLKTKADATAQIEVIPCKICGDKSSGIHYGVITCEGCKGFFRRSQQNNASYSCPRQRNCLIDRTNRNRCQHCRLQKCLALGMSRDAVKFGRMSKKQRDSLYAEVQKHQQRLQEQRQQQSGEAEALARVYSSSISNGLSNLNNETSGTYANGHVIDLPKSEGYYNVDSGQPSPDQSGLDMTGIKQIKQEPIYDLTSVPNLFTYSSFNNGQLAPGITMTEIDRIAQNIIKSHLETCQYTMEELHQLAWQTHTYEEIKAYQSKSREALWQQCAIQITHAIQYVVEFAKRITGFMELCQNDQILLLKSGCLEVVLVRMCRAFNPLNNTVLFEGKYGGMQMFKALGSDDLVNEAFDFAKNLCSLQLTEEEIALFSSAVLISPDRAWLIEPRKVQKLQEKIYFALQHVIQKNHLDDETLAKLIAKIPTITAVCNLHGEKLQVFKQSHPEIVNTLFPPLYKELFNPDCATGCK
Method in brief: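 Read-out is reporter mRNA induction, quantified by RT-PCR with fluorescent capillary electrophoresis, 24 h post-dose in transiently transfected HepG2 expressing exogenous NR-Gal4 chimera. Activity fitted upward versus DMSO.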

[18] = biological target: human RAR-related Orphan Receptor gamma (RORg), RORC (gene 6097) (UniProt P51449); assay: ATG_RORg_TRANS: Attagene TRANS-FACTORIAL HepG2 Assay for human RAR-related Orphan Receptor gamma (RORg) (AID 2283011)
human RAR-related Orphan Receptor gamma (RORg), RORC (gene 6097), sequence (P51449 whole entry, looked up, the tested form may be a part): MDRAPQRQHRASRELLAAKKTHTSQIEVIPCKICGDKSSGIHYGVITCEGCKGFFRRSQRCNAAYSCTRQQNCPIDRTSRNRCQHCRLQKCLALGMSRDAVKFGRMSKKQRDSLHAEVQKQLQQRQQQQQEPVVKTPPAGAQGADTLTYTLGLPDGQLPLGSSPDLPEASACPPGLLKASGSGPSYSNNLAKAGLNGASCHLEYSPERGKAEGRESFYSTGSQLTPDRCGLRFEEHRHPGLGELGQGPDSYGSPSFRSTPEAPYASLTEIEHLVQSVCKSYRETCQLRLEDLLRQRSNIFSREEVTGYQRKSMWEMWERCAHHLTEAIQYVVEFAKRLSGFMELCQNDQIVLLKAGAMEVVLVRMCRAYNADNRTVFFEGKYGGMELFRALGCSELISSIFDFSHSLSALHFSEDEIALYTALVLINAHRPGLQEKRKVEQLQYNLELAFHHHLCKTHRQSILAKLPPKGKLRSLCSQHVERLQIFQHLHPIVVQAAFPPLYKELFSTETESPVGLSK
Method in brief: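 First, HepG2 liver cells were transfected with GAL4-UAS-driven reporter constructs and the RORg-Gal4 fusion. Next, they were treated with chemical for 24 h. Finally, reporter mRNA was quantified by RT-PCR and capillary electrophoresis, with upward activity fitted against DMSO.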

[19] = biological target: human Retinoic Acid Receptor gamma (RARg), RARG (gene 5916) (UniProt P13631); assay: ATG_RARg_TRANS: Attagene TRANS-FACTORIAL HepG2 Assay for human Retinoic Acid Receptor gamma (RARg) (AID 2283009)
human Retinoic Acid Receptor gamma (RARg), RARG (gene 5916), sequence (P13631 whole entry, looked up, the tested form may be a part): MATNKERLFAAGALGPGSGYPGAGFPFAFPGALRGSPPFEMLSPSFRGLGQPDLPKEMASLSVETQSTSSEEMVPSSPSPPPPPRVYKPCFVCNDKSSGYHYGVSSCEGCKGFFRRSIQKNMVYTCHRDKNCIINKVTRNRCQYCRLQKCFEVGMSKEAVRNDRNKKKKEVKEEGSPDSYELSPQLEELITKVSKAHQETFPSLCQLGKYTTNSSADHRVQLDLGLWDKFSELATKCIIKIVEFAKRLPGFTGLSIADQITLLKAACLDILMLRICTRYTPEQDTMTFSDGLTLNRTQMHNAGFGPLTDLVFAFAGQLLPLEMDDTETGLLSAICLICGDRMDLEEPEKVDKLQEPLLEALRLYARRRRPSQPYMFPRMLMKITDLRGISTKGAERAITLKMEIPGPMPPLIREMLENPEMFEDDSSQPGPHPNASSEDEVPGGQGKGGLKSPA
Method in brief: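 Transactivation of exogenous RARg-Gal4 fusion measured as reporter transcript induction after 24 h in transfected HepG2 cells. RNA reverse-transcribed, amplified, fluorescently labeled and resolved by capillary electrophoresis; increase relative to DMSO.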

[20] = biological target: human Retinoid X Receptor beta (RXRb), RXRB (gene 6257) (UniProt P28702); assay: ATG_RXRb_TRANS: Attagene TRANS-FACTORIAL HepG2 Assay for human Retinoid X Receptor beta (RXRb) (AID 2283013)
human Retinoid X Receptor beta (RXRb), RXRB (gene 6257), sequence (P28702 whole entry, looked up, the tested form may be a part): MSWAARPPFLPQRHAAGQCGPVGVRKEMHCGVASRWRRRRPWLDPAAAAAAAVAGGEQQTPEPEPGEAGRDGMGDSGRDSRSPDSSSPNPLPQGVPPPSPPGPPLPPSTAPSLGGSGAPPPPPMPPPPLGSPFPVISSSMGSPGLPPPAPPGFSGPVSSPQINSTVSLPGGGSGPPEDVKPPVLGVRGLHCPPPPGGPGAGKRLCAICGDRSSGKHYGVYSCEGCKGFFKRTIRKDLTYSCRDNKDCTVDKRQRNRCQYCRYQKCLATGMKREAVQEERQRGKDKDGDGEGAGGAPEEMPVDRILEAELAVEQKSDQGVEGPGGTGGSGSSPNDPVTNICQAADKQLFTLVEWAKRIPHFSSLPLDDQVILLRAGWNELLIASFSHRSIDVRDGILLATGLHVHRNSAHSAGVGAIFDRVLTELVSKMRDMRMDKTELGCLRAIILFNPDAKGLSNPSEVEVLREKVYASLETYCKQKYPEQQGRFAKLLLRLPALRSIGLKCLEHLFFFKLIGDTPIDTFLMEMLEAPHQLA
Method in brief: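 Readout is reporter transcript induction after 24 h dosing. It is measured by RT-PCR of total RNA followed by fluorescent capillary electrophoresis. HepG2 liver cells carry transfected multiple reporter units driven by an exogenous RXRb-Gal4 fusion; activity is relative to DMSO.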

Measured: AC50

Cc1ccccc1OP(=O)(Oc1ccccc1)Oc1ccccc1
inactive: [1] | [4] | [5] | [11]
active: [2] 20 µM | [3] 3.74 µM | [6] 6.89 µM | [7] 31 µM | [8] 20 µM | [9] 30.4 µM | [10] 20 µM

Cc1ccc(OP(=O)(Oc2ccc(C)cc2C)Oc2ccc(C)cc2C)c(C)c1
inactive: [1] | [4] | [13] | [10] | [14] | [11]
active: [2] 6.87 µM | [12] 82.1 nM | [6] 4.77 µM | [7] 20 µM | [8] 4.53 µM | [9] 20 µM

CC(C)[N+](=O)[O-]
inactive: [15] | [16] | [3] | [12] | [17] | [18] | [5]

C[C@@H]1O[C@@H](O[C@H]2C[C@@H](O)[C@]3(CO)[C@H]4[C@H](O)C[C@]5(C)[C@@H](C6=CC(=O)OC6)CC[C@]5(O)[C@@H]4CC[C@]3(O)C2)[C@H](O)[C@H](O)[C@H]1O
inactive: [15] | [16] | [19] | [17] | [18] | [4] | [5] | [11]
active: [3] 0.131 µM

Cc1cccc(OP(=O)(Oc2cccc(C)c2)Oc2cccc(C)c2)c1
active: [2] 8.53 µM | [12] 521 nM | [6] 0.78 µM
inactive: [1] | [7] | [8] | [9] | [10] | [11]

CN(CCCC(O)c1cccnc1)N=O (stereo not given)
inactive: [15] | [16] | [3] | [12] | [17] | [18] | [4] | [20]

CC(C)CP(=S)(S)CC(C)C
inactive: [15] | [16] | [3] | [19] | [17] | [4] | [20]
active: [12] 59100 nM

O=C(Cc1ccccc1)OCCc1ccccc1
not listed: [4] | [5] | [12] | [13] | [14] | [15] | [16] | [17]
inactive: all other assays above

CC(C)CC(C)(c1ccc(O)cc1)c1ccc(O)cc1
inactive: [15] | [16] | [19] | [4] | [5] | [11]
active: [3] 11.1 µM | [12] 1470 nM

O=C(CCl)NCO
not listed: [3] | [4] | [13] | [14] | [15] | [16] | [20]
inactive: all other assays above
